# In PubChem BioAssay AID1259421 (Broad Institute, 2018):
# “And” between values parts separate entries of the source, which are not always exact repeats. Equal values may be shown once. The whole screen tested about 6,400 compounds, of which about 610 (9.5%) were called active. No stated cut-off is given here; in the data, active means activity change below about -70%; inconclusive means no clear call, values can overlap the other calls; inactive means above that. Shown is part of a subset that was picked to be rich in actives. Some structures have more than one record in an assay (separate samples or runs), and their calls can disagree.
# Test: T. gondii ME49Luc in HeLa cells, luciferase assay, 72 h, no IFN-y (AID 1259421)
# Conditions: stronger effect = lower value, concentration not given here
row,Compound,"activity change, negative = inhibition"
1,COc1ccc2cccc(N3CCN(CCNC(=O)c4ccc(F)cc4)CC3)c2c1,40.8% (inactive) and 23.4% (inactive)
2,COC(=O)C1=C(C)NC(C)=C(C(=O)OCCN(C)Cc2ccccc2)C1c1cccc([N+](=O)[O-])c1 (centres undefined),31.7% (inactive) and 1.2% (inactive)
3,CC(C)[C@H]1C(=O)N[C@@H](CCCN=C(N)N)C(=O)NCC(=O)N[C@@H](CC(=O)O)C(=O)N[C@H](Cc2ccccc2)C(=O)N1C,33.3% (inactive)
4,CO/N=C(/C(=O)NC1C(=O)N2C(C(=O)O)=C(CSc3nnnn3C)CSC12)c1csc(N)n1 (centres undefined),8.82% (inactive)
5,N#C/C(=C/c1ccc(O)c(O)c1)C(=O)NCCCCc1ccccc1,28.9% (inactive)
6,CCCCc1nc2cc(/C=C/C(=O)NO)ccc2n1CCN(CC)CC,-75.3% (active) and -94% (active)
7,Nc1ncnc2nc(-c3ccc(N4CCOCC4)nc3)cc(-c3cccc(Br)c3)c12,-21.2% (inactive) and -9.62% (inactive)
8,COc1c2ccoc2nc2c(OC)c(OCC(O)C(C)(C)O)ccc12 (centres undefined),7.33% (inactive)
9,CC[C@H](CO)Nc1nc(NCc2ccc(-c3ccccn3)cc2)c2ncn(C(C)C)c2n1,-75.6% (active)
10,COC(=O)C1=C(C)NC(C)=C(C(=O)OC/C=C/c2ccccc2)C1c1cccc([N+](=O)[O-])c1 (centres undefined),-14.8% (inactive)
11,COc1cc2c(cc1OC)[C@@H]1C(=O)c3ccc4c(c3O[C@@H]1CO2)C=CC(C)(C)O4,-20.6% (inactive)
12,C[C@@H]1CN(Cc2ncccn2)C[C@H]1c1nc2c(cnn2C2CCOCC2)c(=O)[nH]1,4.49% (inactive)
13,COc1c(CC(=O)c2cc3c(cc2O)OC(C)(C)C(O)C3)ccc2c1C=CC(C)(C)O2 (centres undefined),16.9% (inactive)
14,COc1cc(C(=O)NC2CCCNC2)cc(OC)c1OC (centres undefined),25.6% (inactive)
15,OCCNCCCOc1cccc(Cl)c1Cl,-43.4% (inactive) and 19.3% (inactive)
16,CC(=O)Nc1ccccc1,7.35% (inactive) and 14.6% (inactive)
17,CC1(C)[C@@H](O)CC[C@]2(C)[C@H]3C(=O)C=C4[C@@H]5C[C@@](C)(C(=O)O)CC[C@]5(C)CC[C@@]4(C)[C@]3(C)CC[C@@H]12,6.44% (inactive)
18,COC(=O)C(Cc1ccc(OCCn2c(=O)sc3cc(C(=O)c4ccccc4)ccc32)cc1)C(=O)OC,18.5% (inactive)
19,CCn1c(=O)[nH]c2ccccc21,10.3% (inactive) and 2.46% (inactive)
20,Nc1ncnc2c1ncn2[C@@H]1O[C@H](C[C@@H](N)CC[C@H](N)C(=O)O)[C@@H](O)[C@H]1O,-5.35% (inactive)
21,C=CC(=O)Nc1cccc(Nc2nc(Nc3ccc(Oc4ccnc(C(=O)NC)c4)cc3)ncc2F)c1,-38.8% (inactive)
22,O=Nc1c(-c2c(O)[nH]c3cc(Br)ccc23)[nH]c2ccccc12,-87.9% (active)
23,COc1cc2c(cc1OC)CN(CCc1ccc(NC(=O)c3cccc4c(=O)c5cccc(OC)c5[nH]c34)cc1)CC2,-79.7% (active)

row,Compound,"activity change, negative = inhibition"
1,CCOC(=O)[C@@H](CCc1ccccc1)N[C@H](C)C(=O)N1[C@@H]2CCC[C@H]2C[C@H]1C(=O)O,14.6% (inactive)
2,COc1ccc(C(=O)CCC(=O)O)c2ccccc12,2.31% (inactive)
3,COc1ccc(Cl)cc1C(=O)NCCc1ccc(C(=O)O)cc1,10.3% (inactive)
4,CC[C@H](Nc1ncnc2nc[nH]c12)c1nc2cccc(F)c2c(=O)n1-c1ccccc1,0.609% (inactive)
5,O=Cc1ccccc1O[C@@H]1O[C@H](CO)[C@H](O)[C@@H](O)[C@H]1O,4.65% (inactive)
6,CC(=O)c1c(O)cc(O)cc1O,6.7% (inactive)
7,CCCCCCCCCCCC1C(=O)C(=O)CC(=O)C1=O,-89.4% (active) and -2.92% (inactive)
8,Cn1cc(CNCC2CCN(c3ncc(C(=O)NO)cn3)CC2)c2ccccc21,-88.1% (active)
9,COc1cc(OC)c2c(c1)OC(c1ccccc1)CC2=O (centres undefined),34.9% (inactive)
10,COC(=O)C[C@H]1C(C)(C)C(=O)[C@@H]2CC3C4=CC(=O)O[C@@H](c5ccoc5)[C@]4(C)CCC3[C@@]1(C)C2=O (some centres undefined),6.27% (inactive)
11,CO[C@H]1C=CO[C@@]2(C)Oc3c(C)c(O)c4c(O)c(c5c(c4c3C2=O)NC2(CCN(CC(C)C)CC2)N=5)=NC(=O)/C(C)=C\C=C/[C@H](C)[C@H](O)[C@@H](C)[C@@H](O)[C@@H](C)[C@H](OC(C)=O)[C@@H]1C,-31.1% (inactive)
12,COc1cc2c(c(OC)c1OC)-c1c(cc3c(c1OC)OCO3)C[C@H](C)[C@@H](C)C2,13.7% (inactive)
13,Cc1ccc(NC2=CC(=O)c3sc(C)nc3C2=O)cc1,-74.1% (active)
14,CCCCCCOC(=O)/N=C(/N)c1ccc(NCc2nc3cc(C(=O)N(CCC(=O)OCC)c4ccccn4)ccc3n2C)cc1,13.2% (inactive)
15,C#C[C@]1(O)CCC2C3CCC4=Cc5oncc5C[C@]4(C)C3CC[C@@]21C (some centres undefined),-82.2% (active) and -83.7% (active)
16,CC(=O)O[C@]1(C(C)=O)CC[C@H]2[C@@H]3CCC4=CC(=O)CCC4=C3[C@@H](c3ccc(N(C)C)cc3)C[C@@]21C,-58.3% (inactive)
17,COc1cccc(-c2ccc([C@@H](Oc3cc(-c4ccc(C[C@H](N)C(=O)O)cc4)nc(N)n3)C(F)(F)F)cc2)c1,21.9% (inactive)
18,CCCCc1oc2ccc(NS(C)(=O)=O)cc2c1C(=O)c1ccc(OCCCN(CCCC)CCCC)cc1,-83.6% (active)
19,CC(=O)OCC(=O)[C@@]1(O)CCC2C3CCC4=CC(=O)C=C[C@]4(C)[C@@]3(Cl)[C@@H](Cl)C[C@@]21C (some centres undefined),-0.235% (inactive)
20,CC(=O)OCC(=O)[C@@]12OC3(CCCC3)O[C@@H]1CC1C3CCC4=CC(=O)C=C[C@]4(C)[C@@]3(F)[C@@H](O)C[C@@]12C (some centres undefined),-7.19% (inactive) and -8.15% (inactive)
21,Nc1ncnc2c1ncn2[C@@H]1O[C@H](CO)[C@@H](O)[C@@H]1O,-51.5% (inactive)
22,OC1(c2ccc(Cl)cc2)CCNCC1,13.9% (inactive)
23,Fc1ccc(C2CCNCC2COc2ccc3c(c2)OCO3)cc1 (centres undefined),28.3% (inactive)

row,Compound,"activity change, negative = inhibition"
1,COc1ccc2c(c1)OCC(Cc1ccc(OC)c(O)c1)C2=O (centres undefined),-61% (inactive)
2,O=C(O)c1ccc(OCCn2ccnc2)cc1,-29.3% (inactive)
3,O=C(O)c1cc2cccc([N+](=O)[O-])c2[nH]1,8.58% (inactive)
4,CC1(C)C2CC[C@]3(C)C(C(=O)C=C4[C@@H]5C[C@@](C)(C(=O)O)CC[C@]5(C)CC[C@]43C)[C@@]2(C)CC[C@@H]1OC(=O)CCC(=O)O (some centres undefined),6.36% (inactive)
5,C#C[C@]1(OC(C)=O)CC[C@H]2[C@@H]3CCC4=C[C@@H](OC(C)=O)CC[C@@H]4[C@H]3CC[C@@]21C,-38.3% (inactive) and 1.4% (inactive)
6,CC(=O)OCC(=O)[C@@]1(OC(C)=O)[C@@H](C)CC2C3C[C@H](F)C4=CC(=O)C=C[C@]4(C)[C@@]3(F)[C@@H](O)C[C@@]21C (some centres undefined),-5.04% (inactive) and -3.76% (inactive)
7,O=c1cc(-c2ccccc2)oc2c(O)c(O)ccc12,-85.8% (active)
8,CC[C@@H]1Cn2c(c3nc(-c4ccccc4)nc-3n(C)c2=O)N1,8.44% (inactive) and 12.6% (inactive)
9,CCOC(=O)N1CSCC1C(=O)O (centres undefined),0.0863% (inactive)
10,COc1ccccc1N1CCN(CCCCN2C(=O)CCC2=O)CC1,-10.5% (inactive) and 6.09% (inactive)
11,CCN(CC)CCCC(C)Nc1nc(C)cc(Nc2ccc3nc(C)cc(N)c3c2)n1 (centres undefined),-14.9% (inactive)
12,CC(C)NC[C@@H](C(=O)N1CCN(c2ncnc3c2[C@H](C)C[C@@H]3O)CC1)c1ccc(Cl)cc1,9.17% (inactive)
13,O=C1Nc2ccc(Br)cc2/C1=C/c1cc2c([nH]1)CCCC2,13.6% (inactive)
14,O=P(O)(O)C(Sc1ccc(Cl)cc1)P(=O)(O)O,5.32% (inactive) and -0.0921% (inactive)
15,NCCCCCCNS(=O)(=O)c1cccc2ccccc12,3.17% (inactive)
16,N#CC[C@H](C1CCCC1)n1cc(-c2ncnc3[nH]ccc23)cn1,27.9% (inactive) and 17.6% (inactive)
17,NCCNS(=O)(=O)c1cccc2c(Cl)cccc12,-0.625% (inactive)
18,CN1CCC(Nc2ncc3ncnc(Nc4ccc(F)c(Cl)c4)c3n2)CC1,7.3% (inactive)
19,CO[C@H]1C[C@H](O[C@H]2[C@H](C)[C@@H](OC3O[C@H](C)C[C@H](N(C)C)[C@H]3OC(C)=O)[C@@H](C)C[C@]3(CO3)C(=O)[C@H](C)[C@@H](OC(C)=O)[C@@H](C)[C@@H](C)OC(=O)[C@@H]2C)O[C@@H](C)[C@@H]1OC(C)=O (some centres undefined),5.2% (inactive)
20,C=CCn1c(=O)n(C2OC(CO)C(O)C2O)c2nc(N)[nH]c(=O)c21 (centres undefined),0.162% (inactive)
21,COC(=O)Cc1cccn1C,10.9% (inactive)
22,CN(C)/N=N/c1nc[nH]c1C(N)=O,-84.8% (active) and -88.3% (active) and -94.9% (active)
23,Cc1cc(N2CCN([C@@H]3CN[C@H](C(=O)N4CCSC4)C3)CC2)n(-c2ccccc2)n1,-3% (inactive)
